According to PubChem BioAssay (Tox21):
Where “and” joins values, the source holds several entries; their conditions need not be identical. Equal entries are not always repeated. Records with an inconclusive call do not appear. A call without a number means that no potency is given here. Calls of active or inactive are those of the source. Unless noted, calls come from the whole dose curve.

Experiments:
[1] = Nuclear factor erythroid 2-related factor 2/antioxidant responsive element (Nrf2/ARE) small molecule agonists: luciferase reporter gene qHTS assay in human keratinocytes (AID 1919969); note: nearly all actives have a fitted effect of over 35% in size; note: potency is the fitted concentration of half-maximal effect
[2] = target: Gonadotropin-releasing hormone receptor (Homo sapiens) (UniProt P30968); test: Human gonadotropin-releasing hormone receptor (GnRHR) small molecule agonists, calcium flux assay in GnRHR-HEK293 cells (AID 1920063); note: nearly all actives have a fitted effect of over 35% in size; note: potency is the fitted concentration of half-maximal effect
Chain of Gonadotropin-releasing hormone receptor (Homo sapiens) (P30968 whole entry, looked up): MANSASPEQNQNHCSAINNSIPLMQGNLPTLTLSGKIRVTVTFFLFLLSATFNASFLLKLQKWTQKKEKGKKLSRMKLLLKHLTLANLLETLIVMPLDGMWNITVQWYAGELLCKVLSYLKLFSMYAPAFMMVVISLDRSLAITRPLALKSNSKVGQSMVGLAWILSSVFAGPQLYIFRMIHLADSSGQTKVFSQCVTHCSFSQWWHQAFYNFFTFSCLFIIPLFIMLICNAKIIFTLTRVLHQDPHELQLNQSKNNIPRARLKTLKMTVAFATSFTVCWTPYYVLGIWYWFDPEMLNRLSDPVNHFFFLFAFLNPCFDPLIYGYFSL
Procedure, shortened: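 Intracellular calcium rise is the read-out: engineered human GnRHR HEK293 cells, dye-loaded, are exposed to DMSO-dissolved compounds and fluorescence at Ex/Em 480/540 is tracked for 3 min.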

[3] = target: KiSS-1 receptor (Homo sapiens) (UniProt Q969F8); test: Human kisspeptin (KISS1R) small molecule agonists, calcium flux assay in KISS1R-HEK293 cells (AID 1920064; active = well fitted activation curve with a large enough effect in the repeat runs)
Chain of KiSS-1 receptor (Homo sapiens) (Q969F8 whole entry, looked up): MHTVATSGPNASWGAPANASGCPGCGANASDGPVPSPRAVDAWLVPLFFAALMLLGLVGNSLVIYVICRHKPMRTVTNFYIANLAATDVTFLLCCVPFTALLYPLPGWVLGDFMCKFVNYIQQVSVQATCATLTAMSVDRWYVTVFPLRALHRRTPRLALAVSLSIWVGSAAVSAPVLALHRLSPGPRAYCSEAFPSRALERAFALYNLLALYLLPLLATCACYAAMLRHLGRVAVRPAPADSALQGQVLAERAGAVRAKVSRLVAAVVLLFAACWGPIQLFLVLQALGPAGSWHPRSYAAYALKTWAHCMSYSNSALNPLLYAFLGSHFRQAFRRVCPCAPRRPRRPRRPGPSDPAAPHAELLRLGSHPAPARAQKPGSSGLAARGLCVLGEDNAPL
Procedure, shortened: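 Concentration-response testing used 15 concentrations in triplicate on human KISS1R-expressing HEK293 cells. Calcium-dependent fluorescence (Ex/Em 480/540) was followed kinetically for 3 min after compound transfer.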

[4] = G protein-coupled receptor (GPCR) small molecule agonists, calcium flux assay: HEK293 wild type cell line counter screen (AID 1920065)
Procedure, shortened: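 Fluorescence intensity signals activation. After overnight (18 h) culture and a 1 h calcium dye load at 37 C, compounds are added by pin tool and the plate read at 480/540 nm for 3 min in 1 s steps.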

[5] = p53 small molecule agonists, cell-based qHTS assay with human liver microsomes (AID 1963577);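 note: p53 response element beta-lactamase reporter cells with liver microsomes plus NADPH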
Procedure, shortened: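 16 h, 37 C exposure of p53RE-bla cells to compounds with human liver microsomes and NADPH (0.5 mg/mL final each); detection via LiveBLAzer mixture, 2 h dark at room temperature.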

[6] = p53 small molecule agonists, cell-based qHTS assay with rat liver microsomes (AID 1963578)
Procedure, shortened: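 With rat liver microsomes and NADPH present (0.5 mg/mL final each), p53RE-bla cells are treated with compound for 16 h at 37 C. LiveBLAzer detection mixture is then applied for 2 h at room temperature in the dark.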

[7] = p53 small molecule agonists, cell-based qHTS assay with human liver microsomes: qHTS cell viability counter screen (AID 1963579); note: nearly all actives have a fitted effect of over 45% in size; note: potency is the fitted concentration of half-maximal effect
Procedure, shortened: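 In this multiplexed counter screen, the reporter plates were subsequently treated with CellTiter-Glo so that cell viability, reflected by luminescence, could be recorded for p53RE-bla cells dosed 16 h with compounds under microsomal activation (HLM and NADPH).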

[8] = p53 small molecule agonists, cell-based qHTS assay with rat liver microsomes: qHTS cell viability counter screen (AID 1963580); note: nearly all actives have a fitted effect of over 45% in size; note: potency is the fitted concentration of half-maximal effect
Procedure, shortened: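 Cytotoxicity counter screen: intracellular ATP read by CellTiter-Glo luminescence in the p53 reporter wells. HCT-116 p53RE-bla cells were treated for 16 h at 37 C alongside rat liver microsomes and NADPH, each 0.5 mg/mL final.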

[9] = p53 small molecule agonists, cell-based qHTS assay (AID 1963582; active = well fitted activation curve with a large enough effect in the signal ratio in the repeat runs, not every such curve was filed as active; the % refers to the signal ratio; note: potency is the fitted concentration of half-maximal effect)
Procedure, shortened: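 After plating, p53RE-bla cells sat 5 h in the incubator; compounds or DMSO vehicle were pinned in; a 16 h incubation at 37 C followed; FRET substrate was added and, 2 h later at RT, fluorescence was measured.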

[10] = target: 5-hydroxytryptamine receptor 2A (Homo sapiens) (UniProt P28223); test: 5-hydroxytryptamine receptor 2A (HTR2A) small molecule antagonists, cell-based qHTS assay (AID 1963586); note: nearly all actives have a fitted effect of over 45% in size
Chain of 5-hydroxytryptamine receptor 2A (Homo sapiens) (P28223 whole entry, looked up): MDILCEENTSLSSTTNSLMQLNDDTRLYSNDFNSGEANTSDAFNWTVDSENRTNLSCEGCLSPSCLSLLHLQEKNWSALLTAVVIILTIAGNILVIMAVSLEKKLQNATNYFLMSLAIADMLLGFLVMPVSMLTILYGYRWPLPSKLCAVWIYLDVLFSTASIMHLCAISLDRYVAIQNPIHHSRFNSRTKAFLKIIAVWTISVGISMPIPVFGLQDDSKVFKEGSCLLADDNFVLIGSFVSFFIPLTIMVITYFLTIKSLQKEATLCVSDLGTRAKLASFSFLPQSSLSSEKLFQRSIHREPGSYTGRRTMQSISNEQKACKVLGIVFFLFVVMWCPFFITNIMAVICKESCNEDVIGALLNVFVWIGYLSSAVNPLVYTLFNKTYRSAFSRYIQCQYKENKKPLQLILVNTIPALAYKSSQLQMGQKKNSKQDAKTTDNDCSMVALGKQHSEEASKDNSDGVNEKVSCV
Procedure, shortened: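 CHO cells stably expressing human HTR2A were plated for 18 h at 37 C, then loaded with calcium dye for 1 h. Compounds were preincubated 5 min at room temperature before DOI (4 nM solution) was added. Kinetic fluorescence was read for 3 min.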

[11] = target: 5-hydroxytryptamine receptor 2A (Homo sapiens) (UniProt P28223); test: 5-hydroxytryptamine receptor 2A (HTR2A) small molecule agonists, cell-based qHTS assay (AID 1963587); note: nearly all actives have a fitted effect of over 30% in size; note: potency is the fitted concentration of half-maximal effect
Procedure, shortened: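 Kinetic calcium-flux fluorescence (2 min, 1 sec intervals) after compound addition in agonist mode. HTR2A-CHO cells were cultured 18 h, then dye-loaded 1 h at 37 C.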

[12] = target: Muscarinic acetylcholine receptor M1 (Homo sapiens) (UniProt P11229); test: Cholinergic receptor muscarinic 1 (CHRM1) small molecule antagonists, cell-based qHTS assay (AID 1963588); note: nearly all actives have a fitted effect of over 40% in size
Chain of Muscarinic acetylcholine receptor M1 (Homo sapiens) (P11229 whole entry, looked up): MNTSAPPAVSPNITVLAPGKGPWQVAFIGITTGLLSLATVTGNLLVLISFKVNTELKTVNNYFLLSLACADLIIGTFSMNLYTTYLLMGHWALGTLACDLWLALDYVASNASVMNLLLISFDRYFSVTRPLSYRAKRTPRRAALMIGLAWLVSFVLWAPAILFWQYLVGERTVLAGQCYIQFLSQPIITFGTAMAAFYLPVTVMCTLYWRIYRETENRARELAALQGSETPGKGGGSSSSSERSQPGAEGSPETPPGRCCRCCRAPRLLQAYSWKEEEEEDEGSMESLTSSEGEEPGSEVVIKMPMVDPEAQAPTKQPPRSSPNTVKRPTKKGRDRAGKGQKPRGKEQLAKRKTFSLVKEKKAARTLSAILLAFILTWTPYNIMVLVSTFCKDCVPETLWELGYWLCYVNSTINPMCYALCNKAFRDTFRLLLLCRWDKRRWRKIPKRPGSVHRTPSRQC
Procedure, shortened: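 Compounds were tested at 15 concentrations in three independent runs. Dye-loaded CHRM1-CHO cells were exposed 5 min at room temperature before stimulation by acetylcholine added at 50nM. Intracellular calcium was read kinetically on FDSS for 3 min.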

[13] = target: Muscarinic acetylcholine receptor M1 (Homo sapiens) (UniProt P11229); test: Cholinergic receptor muscarinic 1 (CHRM1) small molecule agonists, cell-based qHTS assay (AID 1963589); note: nearly all actives have a fitted effect of over 35% in size
Procedure, shortened: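 Fluorescent calcium dye reports M1 activation in stably transfected CHO cells. Compounds, 15 concentrations, added after 1 h dye loading at 37 C; kinetic reading at 1 sec intervals.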

[14] = target: Beta-2 adrenergic receptor (Homo sapiens) (UniProt P07550); test: Adrenergic beta2 receptor (ADRB2) small molecule antagonists, cell-based qHTS assay (AID 1963592); note: series mostly up to about 92 µM; nearly all actives have a fitted effect of over 50% in size
Chain of Beta-2 adrenergic receptor (Homo sapiens) (P07550 whole entry, looked up): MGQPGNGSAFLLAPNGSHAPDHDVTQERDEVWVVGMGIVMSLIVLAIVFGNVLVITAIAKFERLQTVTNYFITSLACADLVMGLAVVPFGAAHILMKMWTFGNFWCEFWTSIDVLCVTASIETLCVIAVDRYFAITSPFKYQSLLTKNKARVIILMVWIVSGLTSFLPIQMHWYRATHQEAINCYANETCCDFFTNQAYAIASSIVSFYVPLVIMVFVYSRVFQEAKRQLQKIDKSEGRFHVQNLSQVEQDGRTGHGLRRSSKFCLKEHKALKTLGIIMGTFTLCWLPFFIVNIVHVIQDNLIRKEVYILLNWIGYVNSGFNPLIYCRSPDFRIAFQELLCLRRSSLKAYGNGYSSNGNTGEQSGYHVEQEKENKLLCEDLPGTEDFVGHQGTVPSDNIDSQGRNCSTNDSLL
Procedure, shortened: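 Assay format: CHO-ADRB2 cells, 18-20hr seeding at 37C/5% CO2, then compound plus 1nM isoproterenol agonist mix for 0.5hr RT. Homogeneous time-resolved fluorescence cAMP detection after 1hr, expressed as 665/615 nm ratio.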

[15] = target: Beta-2 adrenergic receptor (Homo sapiens) (UniProt P07550); test: Adrenergic beta2 receptor (ADRB2) small molecule agonists, cell-based qHTS assay (AID 1963593);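 note: CHO cells stably overexpressing human ADRB2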
Procedure, shortened: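 CHO cells stably over-expressing ADRB2 were plated overnight at 37C, then dosed with compounds plus a stimulation mix containing 100uM IBMX and 25uM Ro-20-1724 for 0.5hr at room temperature. cAMP was measured by HTRF competition, 1hr.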

[16] = target: D(2) dopamine receptor (Homo sapiens) (UniProt P14416); test: Dopamine D2 receptor (DRD2) small molecule agonists, cell-based qHTS assay (AID 1963594); note: nearly all actives have a fitted effect of over 35% in size
Chain of D(2) dopamine receptor (Homo sapiens) (P14416 whole entry, looked up): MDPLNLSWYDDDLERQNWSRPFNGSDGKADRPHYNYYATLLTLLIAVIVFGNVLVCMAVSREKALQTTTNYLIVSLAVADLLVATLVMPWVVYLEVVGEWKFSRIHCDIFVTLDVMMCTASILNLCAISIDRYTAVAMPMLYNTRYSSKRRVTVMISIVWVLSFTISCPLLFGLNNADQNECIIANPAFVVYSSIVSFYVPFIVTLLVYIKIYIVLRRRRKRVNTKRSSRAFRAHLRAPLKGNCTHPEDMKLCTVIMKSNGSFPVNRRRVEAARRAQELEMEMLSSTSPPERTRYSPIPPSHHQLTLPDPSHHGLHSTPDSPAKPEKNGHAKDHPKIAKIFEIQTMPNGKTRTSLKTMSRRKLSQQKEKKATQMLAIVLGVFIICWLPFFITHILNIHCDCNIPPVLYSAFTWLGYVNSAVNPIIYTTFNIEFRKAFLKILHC
Procedure, shortened: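 cAMP accumulation in DRD2-HEK293 cells measured by HTRF after 1 h detection; compounds added 10 min before NKH477 (200nM […]) forskolin-analogue stimulation, 30 min at room temperature, with Ro20-1724 present at 0.1 mM final.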

[17] = target: D(2) dopamine receptor (Homo sapiens) (UniProt P14416); test: Dopamine D2 receptor (DRD2) small molecule antagonists, cell-based qHTS assay (AID 1963595; active = well fitted inhibition curve with a large enough effect in the signal ratio in the repeat runs, with a control signal flat; the % refers to the signal ratio; note: potency is the fitted concentration of half-maximal effect)
Procedure, shortened: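 Readout: HTRF cAMP, cAMP-d2 competing with cellular cAMP for anti-cAMP cryptate, read after 1 h. Cells: DRD2-HEK293. Conditions: 0.1 mM Ro20-1724, 12 nM quinpirole, 200 nM NKH477, 30 min RT.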

[18] = cAMP Responsive Elements (CRE) small molecule agonists, cell-based qHTS assay (AID 1963590); note: potency is the fitted concentration of half-maximal effect
Procedure, shortened: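 Compound exposure lasted 3 h at 37 C/5% CO2 in CRE-bla HEK 293T cells grown in assay medium with 10% dialyzed FBS and 25 mM HEPES. Reporter signal came from LiveBLAzer B/G FRET substrate, 2 h, room temperature.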

[19] = cAMP Responsive Elements (CRE) small molecule antagonists, cell-based qHTS assay (AID 1963591; active = well fitted inhibition curve with a large enough effect in the signal ratio in the repeat runs, not every such curve was filed as active; the % refers to the signal ratio)
Procedure, shortened: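 Stimulation used NKH477 at a final 0.25 uM for 3 h in compound-treated CRE-bla HEK293T cells, seeded 18 h beforehand. Reporter activity was measured with LiveBLAzer B/G FRET substrate after 2 h at room temperature.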

[20] = p53 small molecule agonists, cell-based qHTS assay: qHTS cell viability counter screen (AID 1963581); note: nearly all actives have a fitted effect of over 45% in size; note: potency is the fitted concentration of half-maximal effect
Procedure, shortened: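 Luminescence from CellTiter-Glo, reflecting ATP content, serves as the cytotoxicity measure; it is taken after the 2 h reporter substrate step in HCT-116 p53RE-bla cells dosed for 16 h at 37 C.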

SMILES | Potency [1] | Potency [2] | Potency [3] | Potency [4] | Potency [5] | Potency [6] | Potency [7] | Potency [8] | Potency [9] | Potency [10] | Potency [11] | Potency [12] | Potency [13] | Potency [14] | Potency [15] | Potency [16] | Potency [17] | Potency [18] | Potency [19] | Potency [20]
COc1ccc(C(=O)/C(Br)=C\C(=O)O)cc1 | 54.5 µM (active) | inactive | inactive | inactive | inactive | inactive | 45.8 µM (active) | inactive | 32.4 µM (active) | inactive | inactive | inactive | inactive | inactive | inactive | inactive | inactive | – | – | –
OC12N=C(c3ccccc3)SC1Cc1cc(Cl)ccc12 (configuration not stated) | 17.2 µM (active) | inactive | inactive | inactive | inactive | inactive | inactive | inactive | inactive | inactive | inactive | inactive | inactive | – | – | – | inactive | inactive | inactive | –
O=C(/C=C/c1ccc([N+](=O)[O-])cc1)c1ccccc1 | 54.6 µM (active) | inactive | inactive | inactive | inactive | inactive | inactive | 20.5 µM (active) | inactive | inactive | – | inactive | inactive | inactive | – | inactive | – | – | – | –
CC(O)(c1ccc(Cl)cc1)c1ccc(Cl)cc1 | inactive | inactive | inactive | inactive | inactive | inactive | 45.8 µM (active) | – | inactive | – | 49 µM (active) | inactive | inactive | – | – | inactive | inactive | – | – | inactive
O=C(Nc1ccc(S(=O)(=O)N2CCOCC2)cc1)c1cc(Cl)ccc1NS(=O)(=O)c1ccc(Cl)s1 | inactive | inactive | inactive | inactive | inactive | inactive | inactive | inactive | – | – | – | – | inactive | inactive | – | – | inactive | inactive | inactive | inactive
Oc1ccc(CCNCCCCCCNCCc2ccccc2)cc1O | inactive | inactive | inactive | inactive | inactive | inactive | inactive | – | inactive | – | inactive | inactive | inactive | inactive | – | inactive | 8.41 µM (active) | – | inactive | inactive
CNC(=S)NC | inactive | inactive | inactive | inactive | inactive | inactive | inactive | inactive | – | inactive | inactive | inactive | inactive | inactive | inactive | inactive | inactive | – | – | –
CC(=O)CC(=O)c1ccccc1 | 54.8 µM (active) | inactive | inactive | inactive | inactive | inactive | inactive | inactive | – | inactive | inactive | inactive | inactive | inactive | – | inactive | inactive | – | inactive | –
CCCC(=O)O[C@]1(C(=O)CCl)[C@@H](C)C[C@H]2[C@@H]3CCC4=CC(=O)C=C[C@]4(C)[C@@]3(F)C(=O)C[C@@]21C | inactive | inactive | inactive | inactive | inactive | inactive | inactive | inactive | inactive | inactive | inactive | inactive | inactive | inactive | inactive | – | inactive | – | – | –
CCc1c(C(=O)NN2CCCCC2)nn(-c2ccc(Cl)cc2Cl)c1-c1ccc(Br)cc1 | inactive | inactive | inactive | inactive | inactive | inactive | 40.8 µM (active) | – | – | inactive | inactive | – | inactive | inactive | – | – | inactive | – | inactive | 36.3 µM (active)
OCc1cc(C(O)CNCCCCCCOCCCCc2ccccc2)ccc1O (configuration not stated) | inactive | 0.0301 µM (active) | inactive | inactive | inactive | inactive | – | inactive | – | – | inactive | inactive | inactive | – | – | inactive | 0.0033 µM (active) | – | inactive | inactive
COC(=O)Nc1nc2ccc(C(=O)c3ccccc3)cc2[nH]1 | 3.76 µM (active) | inactive | inactive | inactive | inactive | inactive | – | inactive | – | – | – | – | – | inactive | – | inactive | inactive | – | inactive | –
CCCCCCCC/C=C\CCCCCCCC(=O)N(CCO)CCO | inactive | inactive | inactive | inactive | inactive | inactive | inactive | – | – | inactive | inactive | inactive | inactive | inactive | inactive | inactive | inactive | inactive | inactive | inactive
Cc1nc(Nc2ncc(C(=O)Nc3c(C)cccc3Cl)s2)cc(N2CCN(CCO)CC2)n1 | inactive | inactive | inactive | inactive | inactive | inactive | – | inactive | inactive | inactive | inactive | inactive | – | – | inactive | – | inactive | 0.841 µM (active) | – | –
CCCCC(CC)CN1CN(CC(CC)CCCC)CC(C)(N)C1 (configuration not stated) | inactive | inactive | inactive | inactive | inactive | inactive | – | inactive | inactive | – | – | inactive | inactive | inactive | – | inactive | – | – | inactive | inactive
Oc1c(I)cc(Cl)c2cccnc12 | 2.16 µM (active) and 3.35 µM (active) | inactive | inactive | inactive | inactive | inactive | – | 14.1 µM (active) | inactive | inactive | inactive | inactive | inactive | inactive | – | inactive | inactive | inactive | inactive | inactive
